# Rows were chosen to be rich in hits. Some 5.7% of all compounds tested hit in one or more screens of this group.
# DAX1 inh-1 = inhibitors of human orphan nuclear receptor DAX1 (NR0B1); AID 504766; P51843; inhibition, % at 6.75 µM; HEK293 Gal4-DAX1 luciferase reporter, luminescence; hit rate 0.99% among 340,000;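 active = inhibition above the mean over all tested compounds plus 3 SD, cut at about 4.2% in these data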;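 note: 0% = DAX1-transfected cells with DMSO and 100% = empty-vector control cells with DMSO; inhibition shows as a rise in luminescence from relieved DAX1 repression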
# AHR act = human AHR activation. AID 2796. hit rate 2.5% among 320,000. AHR-responsive luciferase reporter cells, luminescence. activation, % at 5 µM. P35869; in the data active = activation above about 47%;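 note: 0% = vehicle wells and 100% = reference agonist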
# DAX1 inh-2 = inhibitors of DAX1 repression of SF-1 activated StAR promoter | HEK293T StAR-luciferase reporter, SF-1/DAX-1 repression relief | inhibition, % at 6.8 µM | hit rate 1.1% among 370,000;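 active = inhibition above the mean over all tested compounds plus 3 SD, cut at about 3.6% in these data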;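 note: 0% = DAX-1 cells with DMSO and 100% = cells lacking DAX-1 with DMSO; higher inhibition means more luminescence from relief of DAX-1 repression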
# hgDAF-12 ag = activates the H. glycines DAF-12 receptor ligand-binding domain; HEK293 GAL4-hgDAF12 UAS-luciferase reporter, agonist luminescence; normalized to butyrate control; activation, % at 6.8 µM; hit rate 1.8% among 370,000;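 active = activation above a cutoff set at the mean of all screened compounds plus 3 SD, cut at about 10% in these data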;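 note: 0% = DMSO wells and 100% = sodium butyrate wells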
# ssDAF12 agonist = activators of S. stercoralis DAF-12 nuclear receptor; hit rate 1% among 370,000; AID 652126; HEK293 ssDAF-12/GRIP1 lit1-tk-luc reporter, luminescence; % of 3 µM dafachronic acid response; activation, % at 6.8 µM;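 active = activation above the mean over all tested compounds plus 3 SD, cut at about 0.9% in these data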;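 note: 0% = DMSO-only wells and 100% = 3 µM delta7-dafachronic acid wells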
# hcDAF12 agonist = activators of H. contortus DAF-12 nuclear receptor; HEK293 hcDAF-12 lit1-tk-luc reporter, luminescence; 0% DMSO, 100% Δ7-dafachronic acid; AID 652067; hit rate 1.4% among 370,000; activation, % at 6.8 µM;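 active = activation above the mean of all tested compounds plus 3 SD, cut at about 5.5% in these data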;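 note: 100% = response to 3 µM Δ7-dafachronic acid high control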
# AHR act confirm = confirmation of human aryl hydrocarbon receptor activators; shares compounds with AHR act; human cells, AHR-responsive luciferase reporter, luminescence; activation, % at 9 µM; hit rate 87% among 2,300; in the data active = activation above about 49%;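 note: HepG2 hepatoma cells carrying a DRE-driven firefly luciferase reporter; 0% = vehicle wells and 100% = reference agonist wells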
# PXR counter = activates human PXR in AHR activator counter-screen; shares compounds with AHR act; activation, % at 11.6 µM; cell-based PXR reporter, luciferase luminescence; hit rate 88% among 2,300; in the data active = activation above about 11%;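 note: human hepatoma DPX-2 cells expressing full-length human PXR; 0% = DMSO and 100% = reference agonist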
# Target sequence (O75469 whole entry, looked up): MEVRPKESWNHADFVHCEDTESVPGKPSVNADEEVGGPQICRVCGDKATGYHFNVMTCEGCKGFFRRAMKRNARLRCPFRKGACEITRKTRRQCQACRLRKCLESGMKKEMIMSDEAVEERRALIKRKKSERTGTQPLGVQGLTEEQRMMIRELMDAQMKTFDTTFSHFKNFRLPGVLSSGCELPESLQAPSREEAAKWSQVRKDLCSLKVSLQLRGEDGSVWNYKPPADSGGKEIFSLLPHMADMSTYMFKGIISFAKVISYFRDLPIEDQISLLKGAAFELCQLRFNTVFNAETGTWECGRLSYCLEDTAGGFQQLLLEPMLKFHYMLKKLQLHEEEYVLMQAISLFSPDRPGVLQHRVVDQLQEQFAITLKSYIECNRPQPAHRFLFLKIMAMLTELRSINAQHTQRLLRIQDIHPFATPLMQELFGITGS
# Starred values were filed as active, the others as inactive; . = no result shown.
SMILES,DAX1 inh-1,AHR act,DAX1 inh-2,hgDAF-12 ag,ssDAF12 agonist,hcDAF12 agonist,AHR act confirm,PXR counter
CC(=O)c1noc(C)c1C(=O)Nc1nccs1,0,103*,0,-2,-1,1,81*,.
O=c1c(/C=N/O)coc2ccc3ccccc3c12,1,84*,0,5,-1,0,18,6
COc1ccc([C@@H]2[C@@H]3C(=O)N(C(C)(C)C)C(=O)[C@@H]3[C@]3(Cc4ccccc4)C(=O)N(c4cccc(F)c4)C(=O)N23)cc1,2,2,-1,2,-1,0,.,.
O=C(Nc1ccc(Cl)cc1F)c1cccc2ccccc12,0,100*,0,5,0,0,119*,12*
CC(CNS(=O)(=O)c1ccccc1)Sc1ncccn1 (centres undefined),1,0,0,-2,-1,-1,.,.
Cc1cccc(-c2cc3nc(-c4ccccc4)cc(=O)n3[nH]2)c1,6.4*,89*,1,7,0,1,105*,34*
Cc1cc(C)nc(SCc2nc(N)nc(-c3ccccc3O)n2)n1,-1,84*,-1,-2,-1,-2,91*,38*
CCn1c(C)cc(/C=C2/NC(=O)N(Cc3ccccc3F)C2=O)c1C,-1,84*,0,-1,-1,-1,59*,162*
Cc1nc(-c2ccccc2)nc2n[nH]c(N)c12,2,112*,0,3,0,4,138*,9
COc1ccc(C)cc1N/C(N)=N/c1nc(C)cc(C)n1,-2,81*,-1,0,-2,-1,59*,.
CC1(C)CC2CC(C)(CN2S(=O)(=O)c2ccc(N)cc2)C1 (centres undefined),0,-1,-1,-2,-2,-1,.,.
COc1ccc(C)cc1S(=O)(=O)N1CCC(C)CC1,0,-3,1,-1,-2,0,.,.
O=S(=O)(Nc1cc(Sc2cccc3cccnc23)c(O)c2ccccc12)c1ccc(F)cc1,.,85*,-3,-12,-2,-5,25,132*
COc1ccccc1OCC(=O)N1CCCCCC1,2,.,0,1,-1,1,.,.
Cc1cc(NC(=O)CCC(=O)N(c2ccc(F)cc2)C(C(=O)NC2CCCC2)c2ccncc2)no1 (centres undefined),3,91*,0,-1,0,0,81*,21*
COc1ccc(N2CCN(c3cc(C)c4ccc(C)cc4n3)CC2)cc1,-2,100*,0,1,-2,1,110*,18*
COc1ccccc1C(=O)N1CCCC1(C#N)c1ccccc1 (centres undefined),1,1,0,0,-1,0,.,.
Cc1onc(-c2ccccc2Cl)c1-c1nc(-c2ccccn2)no1,-2,92*,-2,1,-1,-1,70*,176*
Cc1ccc(OCC(=O)NCc2cccs2)c([N+](=O)[O-])n1,0,105*,0,0,-1,-1,6,12*
O=C(Cn1c(NCCCO)nc2ccccc21)c1ccc(Cl)cc1,-2,5,0,-1,-1,-1,.,.
COc1ccc(OC)c2[nH]c(=O)c(CCNC(=O)c3cccs3)cc12,-1,-11,0,0,-1,-1,.,.
COc1ccccc1NC(=O)NCCc1ccccc1,1,.,0,0,-1,-1,.,.
CC(Sc1nnc(-c2cc3ccccc3o2)n1-c1ccccc1)C(=O)O (centres undefined),1,20,0,2,0,3,.,.
CCn1nnnc1NC(=O)c1cc(OC)c(OC)c(OC)c1,1,128*,0,1,-2,-1,101*,11*
O=C(Nc1cccc(Cl)c1)OCCOC(=O)Nc1cccc(Cl)c1,-1,.,0,3,-1,-1,.,.
SMILES,DAX1 inh-1,AHR act,DAX1 inh-2,hgDAF-12 ag,ssDAF12 agonist,hcDAF12 agonist,AHR act confirm,PXR counter
Cc1ccc(NCCC(=O)c2cccs2)cc1Cl,1,86*,1,12*,0,4,69*,12*
C/C(=N/NC(=O)c1ccc(-c2ccccc2)cc1)c1cccc(O)c1,-1,.,2,1,-1,1,.,.
Cc1cc(C(=O)N/N=C/c2ccc(C)s2)n[nH]1,0,97*,0,4,0,0,89*,24*
COC(=O)[C@]12CCCCC=C1N(CCc1ccc(OC)c(OC)c1)C(=O)[C@H](CC(=O)NCC13CC4CC(CC(C4)C1)C3)C2,.,.,1,-4,-1,-3,.,.
Cc1cc(NC(=O)CSc2nnc(-c3cccc(Cl)c3)o2)no1,1,17,0,0,-1,-3,.,.
CCCNC(=O)Nc1cc(C)on1,0,5,-1,1,-1,0,.,.
CC(=O)c1sc(NC(=O)c2cccs2)nc1C,2,8,0,2,-1,-1,.,.
NC1=NC(=Nc2ccc(Br)cc2)c2ccccc21,0,88*,0,5,-1,0,13,15*
N/C(=N\OC(=O)c1ccccc1[N+](=O)[O-])c1cccnc1,0,138*,0,4,0,5,76*,29*
COc1ccccc1NC(=O)c1ccc([N+](=O)[O-])cc1[N+](=O)[O-],-1,104*,-1,-1,-1,1,94*,29*
C/C(=C\C(=O)c1ccccc1)NNc1nc2ccccc2s1,0,97*,0,-4,-1,3,18,54*
CC(C)c1nc(C(N)=O)c2[nH]c(=O)n(-c3ccc(F)cc3)c2n1,0,11,-1,2,-1,2,.,.
Oc1c(C(c2ccc(F)cc2)N2CCc3ccccc3C2)sc2ncnn12 (centres undefined),0,96*,0,1,-1,-1,78*,34*
CON/C=C(\C=Nc1ccc(Cl)cc1)c1ncc(C(F)(F)F)cc1Cl,0,112*,1,3,-1,3,93*,14*
CCc1ccc(-c2nc(CS(=O)CC(=O)NC3CC3)c(C)o2)cc1 (centres undefined),1,7,0,1,-1,1,.,.
CCOc1nc(NCCO)nc(Nc2ccc([N+](=O)[O-])cc2)n1,-1,20,-1,2,0,0,.,.
CCc1noc(C)c1C(=O)NCCc1ccc(F)cc1,0,-1,1,3,-1,-2,.,.
CNc1sc(C(=O)c2cccs2)c(N)c1-c1nc2ccccc2s1,1,89*,0,5,0,2,119*,82*
Cc1cc(C(=O)N/N=C2\CCCc3ccccc32)c(C)o1,1,19,0,5,0,0,.,.
